Results from PubChem BioAssay AID1159580 (chemical genetic matrix, 2015).
Hit rate of the full screen: of about 5,500 compounds, about 2,000 (36%) were called active. About 18% were inconclusive and are not listed. Rule as the data show it: active = normalized growth mostly below about 0.91 (no sharp cut-off); inconclusive = no clear call, values can overlap the other calls; inactive = mostly above about 0.92. Some of the results follow.

Assay: chemical genetic growth profiling, strain panel (AID 1159580);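 also: tested at 20 µM; growth read once vehicle control cultures reached saturation at 30 °C; 1 = growth at the plate median or of vehicle wells; lower values mean less growth of the strain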
Conditions: growth OD

Measured: normalized growth

CCCCN(CC)c1c([N+](=O)[O-])cc(C(F)(F)F)cc1[N+](=O)[O-]
inactive: S. cerevisiae deletion strains, locus YJR075W, strain HOC1, active compounds read low 1 | S. cerevisiae deletion strains, locus YKL009W, strain mrt4, active compounds read low 1.04 | S. cerevisiae deletion strains, locus YKL068W, active compounds read low 1.01 | S. cerevisiae deletion strains, locus YKL085W, strain MDH1 (second series), active compounds read low 1.01 | S. cerevisiae deletion strains, locus YKL085W, strain MDH1, active compounds read low 1.01 | S. cerevisiae deletion strains, locus YKL160W, strain elf1, active compounds read low 1.02 | S. cerevisiae deletion strains, locus YKL190W, strain CNB1, active compounds read low 1.02 | S. cerevisiae deletion strains, locus YKR001C, strain vps1, active compounds read low 1.04 | S. cerevisiae deletion strains, locus YKR026C, strain gcn3, active compounds read low 1.02 | S. cerevisiae deletion strains, locus YKR091W, strain srl3, active compounds read low 1.01 | S. cerevisiae deletion strains, locus YLL001W, strain dnm1, active compounds read low 1.01 | S. cerevisiae deletion strains, locus YLL026W, active compounds read low 1 | S. cerevisiae deletion strains, locus YLL041C, strain sdh2, active compounds read low 1.01 | S. cerevisiae deletion strains, locus YLR027C, strain aat2, active compounds read low 0.996 | S. cerevisiae deletion strains, locus YLR039C, strain RIC1, active compounds read low 1.02 | S. cerevisiae deletion strains, locus YLR058C, strain SHM2, active compounds read low 1.01 | S. cerevisiae deletion strains, locus YLR102C, strain apc9, active compounds read low 1.01 | S. cerevisiae deletion strains, locus YLR113W, strain HOG1, active compounds read low 0.973 | S. cerevisiae deletion strains, locus YLR221C, strain rsa3, active compounds read low 1 | S. cerevisiae deletion strains, locus YLR258W, strain gsy2, active compounds read low 1.01 | S. cerevisiae deletion strains, locus YLR262C, strain YPT6 (second series), active compounds read low 0.995 | S. cerevisiae deletion strains, locus YLR262C, strain YPT6, active compounds read low 1.02 | S. cerevisiae deletion strains, locus YLR268W, strain sec22, active compounds read low 1.02 | S. cerevisiae deletion strains, locus YLR320W, strain mms22, active compounds read low 1.02 | S. cerevisiae deletion strains, locus YLR330W, strain CHS5, active compounds read low 1.01 | S. cerevisiae deletion strains, locus YLR342W, strain FKS1 (second series), active compounds read low 1.08 | S. cerevisiae deletion strains, locus YLR342W, strain FKS1, active compounds read low 1 | S. cerevisiae deletion strains, locus YLR357W, strain rsc2, active compounds read low 1.03 | S. cerevisiae deletion strains, locus YLR370C, strain arc18, active compounds read low 1.01 | S. cerevisiae deletion strains, locus YLR371W, strain rom2, active compounds read low 1.01 | S. cerevisiae deletion strains, locus YLR384C, strain iki3, active compounds read low 1 | S. cerevisiae deletion strains, locus YLR418C, strain cdc73, active compounds read low 1 | S. cerevisiae deletion strains, locus YML016C, strain PPZ1, active compounds read low 1.01 | S. cerevisiae deletion strains, locus YML032C, strain rad52, active compounds read low 1.02 | S. cerevisiae deletion strains, locus YML120C, strain ndi1, active compounds read low 1.03 | S. cerevisiae deletion strains, locus YML124C, strain tub3, active compounds read low 1.01 | S. cerevisiae deletion strains, locus YMR058W, strain fet3, active compounds read low 1.02 | S. cerevisiae deletion strains, locus YMR078C, strain ctf18, active compounds read low 1.01 | S. cerevisiae deletion strains, locus YMR125W, strain sto1, active compounds read low 1.01 | S. cerevisiae deletion strains, locus YMR129W, active compounds read low 1.02 | S. cerevisiae deletion strains, locus YMR205C, strain PFK2, active compounds read low 1 | S. cerevisiae deletion strains, locus YMR223W, strain ubp8, active compounds read low 1.02 | S. cerevisiae deletion strains, locus YMR231W, strain pep5, active compounds read low 0.997 | S. cerevisiae deletion strains, locus YMR263W, strain SAP30, active compounds read low 1.02 | S. cerevisiae deletion strains, locus YMR307W, strain GAS1, active compounds read low 0.998 | S. cerevisiae deletion strains, locus YNL067W, strain RPL9B, active compounds read low 1.01 | S. cerevisiae deletion strains, locus YNL071W, strain lat1, active compounds read low 1.02 | S. cerevisiae deletion strains, locus YNL128W, strain TEP1, active compounds read low 1.02 | S. cerevisiae deletion strains, locus YNL153C, strain GIM3, active compounds read low 1.01 | S. cerevisiae deletion strains, locus YNL183C, strain NPR1, active compounds read low 0.999 | S. cerevisiae deletion strains, locus YNL209W, strain ssb2, active compounds read low 1.01 | S. cerevisiae deletion strains, locus YNL233W, strain BNI4, active compounds read low 1.01 | S. cerevisiae deletion strains, locus YNL248C, strain rpa49, active compounds read low 1.02 | S. cerevisiae deletion strains, locus YNL250W, strain rad50, active compounds read low 1 | S. cerevisiae deletion strains, locus YNL271C, strain bni1, active compounds read low 1.01 | S. cerevisiae deletion strains, locus YNL298W, strain CLA4, active compounds read low 1.01 | S. cerevisiae deletion strains, locus YNL307C, strain MCK1, active compounds read low 1.02 | S. cerevisiae deletion strains, locus YNL322C, strain KRE1 (second series), active compounds read low 1.01 | S. cerevisiae deletion strains, locus YNL322C, strain KRE1, active compounds read low 1.01 | S. cerevisiae deletion strains, locus YNR049C, strain mso1, active compounds read low 1.01 | S. cerevisiae deletion strains, locus YNR052C, strain pop2, active compounds read low 1.02 | S. cerevisiae deletion strains, locus YOL006C, strain TOP1, active compounds read low 1.01 | S. cerevisiae deletion strains, locus YOL012C, strain htz1 0.93 | S. cerevisiae deletion strains, locus YOL147C, strain pex11, active compounds read low 1.01 | S. cerevisiae deletion strains, locus YOR001W, strain rrp6, active compounds read low 1.03 | S. cerevisiae deletion strains, locus YOR061W, strain CKA2, active compounds read low 1.01 | S. cerevisiae deletion strains, locus YOR069W, strain VPS5, active compounds read low 1.01 | S. cerevisiae deletion strains, locus YOR070C, strain gyp1, active compounds read low 1.02 | S. cerevisiae deletion strains, locus YOR080W, strain dia2, active compounds read low 1 | S. cerevisiae deletion strains, locus YOR083W, strain WHI5, active compounds read low 1.02 | S. cerevisiae deletion strains, locus YOR106W, strain vam3, active compounds read low 0.994 | S. cerevisiae deletion strains, locus YOR136W, strain idh2, active compounds read low 1.01 | S. cerevisiae deletion strains, locus YOR144C, strain elg1, active compounds read low 1.01 | S. cerevisiae deletion strains, locus YOR184W, strain ser1, active compounds read low 1.03 | S. cerevisiae deletion strains, locus YOR231W, strain MKK1, active compounds read low 1.06 | S. cerevisiae deletion strains, locus YOR265W, strain rbl2, active compounds read low 1.03 | S. cerevisiae deletion strains, locus YOR270C, strain vph1, active compounds read low 1.06 | S. cerevisiae deletion strains, locus YOR290C, strain snf2, active compounds read low 1.04 | S. cerevisiae deletion strains, locus YOR316C, strain cot1, active compounds read low 1.01 | S. cerevisiae deletion strains, locus YPL051W, strain arl3, active compounds read low 1 | S. cerevisiae deletion strains, locus YPL055C, strain LGE1, active compounds read low 1.01 | S. cerevisiae deletion strains, locus YPL078C, strain atp4, active compounds read low 1.02 | S. cerevisiae deletion strains, locus YPL106C, strain sse1, active compounds read low 1.03 | S. cerevisiae deletion strains, locus YPL240C, strain hsp82, active compounds read low 1.01 | S. cerevisiae deletion strains, locus YPL241C, strain CIN2, active compounds read low 1.01 | S. cerevisiae deletion strains, locus YPL256C, strain CLN2, active compounds read low 1.05 | S. cerevisiae deletion strains, locus YPR119W, strain clb2, active compounds read low 1.01 | S. cerevisiae deletion strains, locus YPR141C, strain kar3, active compounds read low 1.01 | S. cerevisiae deletion strains, locus YPR163C, strain tif3, active compounds read low 1.01 | S. cerevisiae deletion strains, locus YPR167C, strain met16, active compounds read low 1.02 | S. cerevisiae deletion strains, strain wtn01, active compounds read low 1.01 | S. cerevisiae strains, strain wild type, active compounds read low 1.01
